Inconclusive results are not listed. Active and inactive are the calls of the source. The calls were made as follows: active = hit-call score of the fitted dose curve at least 0.9, where 1 is the maximum; inconclusive = response in the unintended direction; inactive = score below 0.9.

Consider two molecules from PubChem BioAssay AID2284374 (EPA ToxCast).

Chain of human Peroxisome Proliferator-activated Receptor delta (PPARd), PPARD (gene 5467) (Q03181 whole entry, looked up): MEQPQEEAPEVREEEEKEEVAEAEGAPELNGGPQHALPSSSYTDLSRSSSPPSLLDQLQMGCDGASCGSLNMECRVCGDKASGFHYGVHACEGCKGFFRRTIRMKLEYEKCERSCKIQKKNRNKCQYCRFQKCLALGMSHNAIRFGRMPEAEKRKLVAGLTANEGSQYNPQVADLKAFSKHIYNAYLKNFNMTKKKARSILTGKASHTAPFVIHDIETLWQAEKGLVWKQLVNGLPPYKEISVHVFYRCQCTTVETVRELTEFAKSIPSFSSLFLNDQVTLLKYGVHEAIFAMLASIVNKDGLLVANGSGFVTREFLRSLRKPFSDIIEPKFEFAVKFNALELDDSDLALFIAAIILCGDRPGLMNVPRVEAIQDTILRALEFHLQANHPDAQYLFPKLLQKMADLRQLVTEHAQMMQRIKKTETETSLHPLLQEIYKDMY

This experiment concerns the target human Peroxisome Proliferator-activated Receptor delta (PPARd), PPARD (gene 5467) (UniProt Q03181). In words: ERF_US_NR_hPPARD: Eurofins (ERF) Nuclear Receptor (NR) Cell Based Protein-Protein Interaction LeadHunter Assay for human Peroxisome Proliferator-activated Receptor delta (PPARd) Agonism. How it is done: ERF_US_NR_hPPARD is a cell-based, single-readout assay that uses extracted gene-proteins in a cell-line assay. Measurements were taken 5 hours after chemical dosing in a 384-well plate. See PPARdelta Human NHR Cell Based Agonist Protein-Protein Interaction Assay, DiscoverX.ERF_US_NR_hPPARD is an assay component calculated from the ERF_US_NR_hPPARD assay. It is designed to measure radioligand binding using a type of binding reporter as detected by scintillation counting with radiometry technology.Data from the assay component ERF_US_NR_hPPARD was analyzed at the assay endpoint, ERF_US_NR_hPPARD, in the positive analysis fitting direction relative to DMSO as the negative control and baseline of activity. Using a type of binding reporter, gain-of-signal activity can be used to understand changes in binding as they relate to gene PPARD. To generalize the intended target to other relatable targets, this assay endpoint is annotated to the nuclear receptor intended target family, where the subfamily is non-steroidal.
Cells were seeded in a total volume of 20 uL into white walled, 384-well microplates and incubated at 37C overnight prior to testing. Briefly, intermediate dilution of sample stocks was performed to generate 5X sample in assay buffer. 5 uL of 5X sample was added to cells and incubated at 37C for 300 minutes. […] The results are expressed as a percent efficacy of the control ligand.
Consider `O=C(O)CCC(F)(F)C(F)(F)C(F)(F)F`, for which the molecule was classed as inactive.
Under `O=C(CC(=O)C(F)(F)C(F)(F)C(F)(F)F)c1cccs1` stands “inactive”.
